Source: PubChem
This is a sample that favours compounds with a hit; in the whole collection about 22% have one here.
CYP2C19 act: increases human CYP2C19 enzyme activity. 96,000 tested, under 10 active. activation factor at 5 µM. recombinant CYP2C19, luciferin-H EGE luminescence; active compounds read high; 0 = fully inhibited enzyme, 1 = untreated enzyme;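 active = activation factor of at least 2 at 5 µM in the primary screen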
CYP2C19 inh: inhibitors of human CYP2C19; P33261; CYP2C19 Supersomes, luciferin-H EGE luminescence, 30 min; inhibition, % at 5 µM; actives 21% (n = 96,000);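 active = CYP2C19 inhibition above a set limit at 5 µM in the primary screen, cut at about 50% in these data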
CYP2C9 inhib: blocks human cytochrome P450 2C9; actives 20% (n = 96,000); inhibition, % at 5 µM; CYP2C9 Supersomes, luciferin-H conversion, luminescence; P11712;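 active = blocking of liver enzyme CYP2C9 beyond about 50% at 5 µM, limit read from the data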
Target sequence (P11712 whole entry, looked up): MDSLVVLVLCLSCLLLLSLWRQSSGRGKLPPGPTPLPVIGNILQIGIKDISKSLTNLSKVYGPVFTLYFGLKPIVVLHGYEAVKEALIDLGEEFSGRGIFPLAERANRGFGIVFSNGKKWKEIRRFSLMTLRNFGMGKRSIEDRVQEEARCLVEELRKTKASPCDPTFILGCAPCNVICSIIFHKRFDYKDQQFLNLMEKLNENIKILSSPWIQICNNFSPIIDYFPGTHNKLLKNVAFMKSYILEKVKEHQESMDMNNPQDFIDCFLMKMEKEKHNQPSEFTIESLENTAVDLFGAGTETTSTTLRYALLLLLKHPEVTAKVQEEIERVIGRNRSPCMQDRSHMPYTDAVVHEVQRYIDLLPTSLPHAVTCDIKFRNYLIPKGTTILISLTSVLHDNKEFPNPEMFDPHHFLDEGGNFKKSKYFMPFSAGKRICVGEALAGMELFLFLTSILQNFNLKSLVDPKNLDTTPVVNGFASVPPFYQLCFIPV
CYP2C9 activ: activators of human CYP2C9. activation factor at 5 µM. actives 1.4% (n = 96,000). recombinant CYP2C9, luciferin-H conversion, luminescence; active compounds read high; factor 1 = untreated enzyme, 0 = blocked. AID 1024;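 active = activation factor of 2 or more for CYP2C9 at a 5 µM dose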
Measles CPE: protection of cells from measles virus; Measles virus-infected cells, CPE protection, absorbance; protection (pct of control), % at 4 µM; actives 1.5% (n = 140,000); AID 841; in the data active = protection mostly above about 24%, no sharp cut-off; inactive = mostly below about 26%
Numbers stand for hits; - = inactive; . = no result shown.

SMILES	CYP2C19 act	CYP2C19 inh	CYP2C9 inhib	CYP2C9 activ	Measles CPE
CCOC(=O)C(C)On1c(-c2cccc(Cl)c2)nc2ccc([N+](=O)[O-])cc21 (stereo unspecified)	-	88	89	-	-
Cc1cc2oc(=O)c3c(c2cc1OCc1nn[nH]n1)CCCC3	-	-	-	-	-
Cc1nc2c(C)cccn2c1/C(O)=C1\C(=O)C(=O)N(CCN2CCOCC2)C1c1ccncc1 (stereo unspecified)	-	-	-	-	-
Cc1ccc(C(=O)N/C(=C\c2ccc(Br)cc2)c2nc(=S)[nH][nH]2)cc1	-	-	-	-	-
O=c1[nH]n(CC2COC3(CCCCC3)O2)c(=O)c2ccccc12 (stereo unspecified)	-	76	-	-	-
CCn1cc(Br)c(C(=O)Nc2ccc(OC)cc2)n1	-	74.5	-	-	-
COc1ccc(S(=O)(=O)N(CC(=O)N2CCOCC2)Cc2ccccc2)cc1C	-	72.3	-	-	-
O=C(CSc1nc2ccsc2c(=O)n1Cc1ccccc1)NCc1ccco1	-	-	-	-	-
CC(C)CC(=O)NCCCCc1ccccc1	.	.	.	.	-
CCOC(=O)C1=C(C)NC(C)=C(C(=O)OCC)C1C(=O)OCC(=O)N1CCc2ccccc21	-	-	82.1	-	-
COc1ccc(C(=O)Oc2cccnc2)cc1	-	-	-	-	-
COc1ccc(-c2nn(-c3ccccc3)cc2/C=N/NC(=O)c2ccc3c(c2)OCO3)cc1	-	-	70	-	-
Cc1cc(C)cc(N2C(=O)C3NN=C(C(=O)OCc4ccccc4)C3C2=O)c1 (stereo unspecified)	.	.	.	.	-
O=C(Nc1nc2nccc(-c3ccccc3)n2n1)C(Cl)(Cl)Cl	.	.	.	.	-
COc1ccc(Cc2nc(-c3cccs3)no2)cc1OC	-	78	65	-	-
Cc1ccc(C(=O)Oc2ccc3c(c2)ncn3C)cc1	-	-	-	-	-
Cc1ccc(S(=O)(=O)N2CCN(S(=O)(=O)N3CCOCC3)CC2)cc1C	-	50.1	-	-	-
CCN1CCN(Cc2ccc3c(c2)Cc2ccccc2-3)CC1	-	-	-	-	.
Cn1ncc(C#N)c1NC(=O)C1CC(c2ccc(Cl)c(Cl)c2)=NO1 (stereo unspecified)	-	84.7	51.3	-	-
O=C1CC(N2CCC(O)(c3ccc(Br)cc3)CC2)C(=O)N1c1ccc(Cl)cc1 (stereo unspecified)	.	.	.	.	-
CCOc1ccc(NC(=O)Cn2nnc(-c3ccccc3NC(=O)C3CC3)n2)cc1	-	82	-	-	-
Cc1cc(Nc2nc3ccccc3nc2Cl)n(-c2ccc([N+](=O)[O-])cc2)n1	-	-	-	-	-
CCCCC(=O)OCC(=O)c1ccc(OCC)cc1	.	.	.	.	-
CCn1nnnc1NCc1cccn1C	-	-	75.9	-	-
N#Cc1c(/N=C/c2ccccc2)oc(-c2ccccc2)c1-c1ccccc1	.	.	.	.	-
SMILES	CYP2C19 act	CYP2C19 inh	CYP2C9 inhib	CYP2C9 activ	Measles CPE
CCCCCC(=O)N1CC2(C)CN(C(=O)CCCCC)CC(C)(C1)C2=O	-	-	-	-	-
CCOc1ccc2[nH]c(=O)c(C(c3nnnn3Cc3ccco3)N3CCC(C)CC3)cc2c1 (stereo unspecified)	-	62	-	-	-
COc1ccc(OC)c(C2CC(=O)C(C)C(c3cc(OC)ccc3OC)N2)c1 (stereo unspecified)	-	-	75.6	-	-
c1ccc(Cn2nnc3c(N4CCOCC4)ncnc32)cc1	-	76	-	-	-
Cc1ccc(NC(=O)CCN2C(=O)CSC2=O)cc1	.	.	.	.	-
O=C1NC(c2ccccc2)C(C(=O)c2cccs2)C(O)(C(F)(F)F)N1 (stereo unspecified)	-	-	-	-	-
CCc1cc(C(=O)Cc2cnn(-c3ccccc3)c2)c(O)cc1O	-	55	-	-	-
Cc1cc(C)cc(SCc2noc(C(=O)NC(C)C)c2C(=O)O)c1	-	-	70.2	-	-
O=C(CSc1ccc(Cl)cc1)c1ccco1	-	-	-	-	-
Cc1nn(C)c(C)c1/C=C/C(=O)c1cccs1	.	.	.	.	-
CC(=O)Nc1cccc(N2C(=O)CC(Cc3ccccc3)C2=O)c1 (stereo unspecified)	-	-	-	-	-
CCn1c(SCC(=O)NC2CCCCC2)nnc1-c1cccs1	-	-	-	-	-
CC(=O)N1N=C(N)SC1c1cccc([N+](=O)[O-])c1 (stereo unspecified)	.	.	.	.	-
CC(=O)Nc1nnc(SCc2ccccc2F)s1	-	-	-	-	-
O=C(Nc1nccs1)C1Cc2ccccc2CN1S(=O)(=O)c1ccc(F)cc1 (stereo unspecified)	-	61	-	-	-
Cc1ccc(C)c(NS(=O)(=O)c2cc(C(=O)NCc3ccco3)ccc2C)c1	-	60.5	82.9	-	-
Cc1ccccc1NC(=O)CNc1ccc(Cl)c(C(F)(F)F)c1	.	.	.	.	-
Cc1ccc(C)c(-n2nnnc2SCC(=O)Nc2cccc(-c3nnc4n3CCCCC4)c2)c1	-	-	-	-	-
Cc1cc(C[n+]2ccccc2)c2nsnc2c1	-	-	-	-	-
O=C(NCCc1csc(-c2ccc(C(F)(F)F)cc2)n1)c1cccs1	-	-	75.1	-	-
C/C=C/c1ccc(OCCCCn2cncn2)c(OC)c1	-	75.2	-	-	-
O=S(=O)(c1ccccc1)c1cnc(-c2cccnc2)nc1-c1ccc(Cl)c(Cl)c1	-	71.9	63.9	-	-
Cc1nc(SCc2c(F)cccc2Cl)n[nH]1	-	-	-	-	-
CCCCOC(=O)n1ccc(C(=O)Nc2ccccc2OC)n1	-	-	-	2.1	-
CC(=O)Nc1nc(S(=O)(=O)c2ccc(C)cc2)c(Cl)s1	-	55.2	-	-	-
SMILES	CYP2C19 act	CYP2C19 inh	CYP2C9 inhib	CYP2C9 activ	Measles CPE
CCC1(CC)NC(=O)N(CC(=O)OCC(=O)Nc2cc(C)ccc2C)C1=O	-	-	-	-	-
COC(=O)c1cc([N+](=O)[O-])ccc1N1CCN(Cc2ccccc2)CC1	.	.	.	.	-
CCNC(=O)c1oc2c(c1C)C(=O)CC(C)(C)C2	-	-	-	-	-
COCCN=C1Sc2nc3ccc(C)cc3cc2CN1Cc1ccco1	-	59	68	-	-
CCOC(=O)c1ccc(NC(=O)CNC(=O)C2CCCCC2)cc1	-	-	54	-	-
COc1ccc(Cl)cc1Nc1nc(-c2sc(NC(=O)CC(C)C)nc2C)cs1	-	-	52	-	-
COc1ccc(C(=O)Nc2cccc(NC(C)=O)c2)cc1OC	.	.	.	.	-
CC1=CC(C)(C)N(C(=O)c2ccc(F)cc2)c2cc3c(cc21)OCO3	-	95	97	-	-
Cc1ccc(C(=O)NCCc2nnc3ccc(SCC(=O)Nc4ccc(C)cc4C)nn23)cc1	.	.	.	.	-
Cc1ccccc1OCC(O)Cn1c(Br)nc2c1c(=O)n(C)c(=O)n2C (stereo unspecified)	.	.	.	.	-
CCn1c(=O)c2cc(C(=O)NCCN3CCOCC3)sc2c2ccccc21	-	-	-	-	-
Cc1ccc(C(=O)O/N=C/c2c(Cl)n(C)c3ccccc23)cc1	-	-	-	-	-
CC1CCN(S(=O)(=O)c2cccc(-c3cn4cc(Cl)ccc4n3)c2)CC1	-	-	61	-	-
CC1(C)CC(=O)C2=C(C1)Oc1nc3ccccc3cc1C2C(C#N)C#N (stereo unspecified)	-	-	60	-	-
Cn1c(C(=O)NCc2ccc3c(c2)OCO3)cc2sccc21	-	80	75	-	-
O=C(NC1=NCCS1)c1ccc(Cl)c(S(=O)(=O)N2CCCCC2)c1	-	-	-	-	-
CCOC(=O)C1(C)NC(c2ccc(N(C)C)cc2)C2C(=O)N(CC)C(=O)C21 (stereo unspecified)	-	-	-	-	-
Cc1c(NC(=O)C(C)Sc2nc3ccccc3c(=O)n2CCO)c(=O)n(-c2ccccc2)n1C (stereo unspecified)	-	-	58	-	-
